Screens: PubChem BioAssay, National Center for Advancing Translational Sciences (NCATS)
This is a sample that favours compounds with a hit; in the whole collection about 3.1% have one here.
Tau fibril ThT – qHTS for Inhibitors of Tau Fibril Formation, Thioflavin T Binding; Microtubule-associated protein tau (Homo sapiens), P10636; recombinant tau K18 P301L, heparin-induced fibrillization, ThT fluorescence; Potency, µM (highest dose often 57.4 µM), for the others: top-dose activity, negative = inhibition, hits mostly inhibitors; actives 2.1% (n = 270,000); AID 1460, 2008; note: nearly all actives have a fitted effect of over 55% in size
Target sequence (P10636 561-689 P618L limits assumed): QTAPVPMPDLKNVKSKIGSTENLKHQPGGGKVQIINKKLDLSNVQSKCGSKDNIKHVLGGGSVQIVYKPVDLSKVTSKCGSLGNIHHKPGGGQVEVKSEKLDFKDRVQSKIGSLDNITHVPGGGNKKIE
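In this qHTS, human K18 P301L tau is incubated with compound and heparin for 6 hr at 37 C, and Thioflavin T fluorescence then reports fibril load.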
TexasRed fluor – Total Fluorescence Counterscreen for Inhibitors of the Interaction of Thyroid Hormone Receptor and Steroid Receptor Coregulator 2 | TRb/SRC2 Texas Red total fluorescence interference | Potency, µM (doses to about 106 µM), for inactives: top-dose fluorescence change, negative = quenching | actives 0.29% (n = 280,000); active = well fitted curve in either direction with a large enough effect; inconclusive = small, poorly fitted or top-dose-only effect
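Flags fluorescent or light-absorbing compounds by total fluorescence, S + 2P, at 555 nm excitation and 632 nm emission. Mixture: 20 nM Texas Red SRC2 peptide, 0.6 uM human TRb LBD, 1 uM T3, 5% DMSO; compound exposure 5 h at ambient temperature.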
TRb SRC2 PPI – qHTS for Inhibitors of the Interaction of Thyroid Hormone Receptor and Steroid Receptor Coregulator 2 | actives 0.065% (n = 280,000) | Potency, µM (top dose mostly 106 µM), inactives show top-dose activity change, negative = inhibition, most hits filed as inhibitors | AID 1469, 2008 | TRbeta-SRC2 peptide binding, fluorescence polarization; receptor liganded with 1 µM T3 | Thyroid hormone receptor beta (Homo sapiens), P10828;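 note: plate controls were bound peptide for no effect and peptide without receptor for full effect; nearly all actives have a fitted effect of over 50% in size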
Target sequence (P10828 whole entry, looked up): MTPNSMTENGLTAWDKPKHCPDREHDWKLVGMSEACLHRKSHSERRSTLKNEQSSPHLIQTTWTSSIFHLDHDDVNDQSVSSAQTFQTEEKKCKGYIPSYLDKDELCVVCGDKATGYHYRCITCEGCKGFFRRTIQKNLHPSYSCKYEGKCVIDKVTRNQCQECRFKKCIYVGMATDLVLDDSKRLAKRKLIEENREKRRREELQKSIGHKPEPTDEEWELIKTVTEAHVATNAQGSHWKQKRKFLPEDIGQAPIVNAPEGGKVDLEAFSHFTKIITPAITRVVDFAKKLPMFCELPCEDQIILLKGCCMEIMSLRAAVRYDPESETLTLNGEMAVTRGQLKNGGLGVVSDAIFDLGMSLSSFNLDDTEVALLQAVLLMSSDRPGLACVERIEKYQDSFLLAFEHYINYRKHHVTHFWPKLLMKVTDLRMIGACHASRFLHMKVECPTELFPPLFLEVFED
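Assay buffer: 20 mM Tris-HCl, 100 mM NaCl, 10% glycerol, 1 mM EDTA, 0.01% NP-40, 1 mM DTT, 1 uM T3, 5% DMSO; TRb LBD 0.6 uM, Texas Red SRC2 20 nM; FP after 5 hr.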
Tau FP inhib – qHTS for Inhibitors of Tau Fibril Formation, Fluorescence Polarization. Microtubule-associated protein tau (Homo sapiens), P10636. K18 P301L tau heparin fibrillization, Alexa594 FP, 6 h. Potency, µM (highest dose often 57.7 µM), without a hit: at the highest dose activity, negative = inhibition, usual class: inhibitors. actives 0.39% (n = 280,000). AID 1468, 2008; note: nearly all actives have a fitted effect of over 55% in size
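Quantitative HTS format: compounds meet 15 uM recombinant K18 P301L tau and Alexa 594-tau tracer in 100 mM sodium acetate pH 7; 20 uM heparin triggers fibrillization at 37 C over 6 hr; FP gives the signal.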
Tau fluor counter – Counterscreen qHTS for Inhibitors of Tau Fibril Formation, Fluorescence Polarization; tau K18 P301L (four-repeat tau fragment) Alexa594 fluorescence, heparin fibrillization; Potency, µM (highest dose often 57.7 µM), for inactives: top-dose activity change, negative = decrease; actives 0.93% (n = 280,000); note: nearly all actives have a fitted effect of over 55% in size
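Human K18 P301L tau (15 uM unlabeled plus 0.24 uM Alexa 594-labeled, final) in 100 mM sodium acetate pH 7 was mixed with compound and 20 uM heparin and incubated 6 hr at 37 C.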
* marks the source's active call; other numbers are inactive results; u = inconclusive; x = no result shown; [ ] = another dose, or the depositor's remark. Unless noted, calls come from the whole dose curve; as a rule, active = well fitted curve in the direction sought with a large enough effect; inconclusive = small, poorly fitted or top-dose-only effect, or another doubt; inactive = no such curve, though single readings can be large; an effect the other way counts as inactive or inconclusive. Unless noted, % is set by controls: 0 for no effect and ±100 for the full control effect; potency is the fitted concentration of half-maximal effect.

SMILES	Tau fibril ThT	TexasRed fluor	TRb SRC2 PPI	Tau FP inhib	Tau fluor counter
CC(C)c1cccc2c([Si](C)(C)C)c3c(nc12)-c1cccc(=O)n1C3	u	2%	-3%	-14%	-29%
CCOC(=O)N1CCc2c(sc(NCc3cc(OC)ccc3OC)c2C(=O)Nc2cc(OC)ccc2OC)C1	u	398µM*[quencher]	-21%	2%	u
Cc1nn(CCCC(=O)Nc2cc(Oc3ccccc3)cc([N+](=O)[O-])c2)c(C)c1[N+](=O)[O-]	-3%	0%	2%	7%	10µM*[quencher]
NC(=O)COC(=O)c1cc([N+](=O)[O-])ccc1NCCO	-9%	-5%	7%	-5%	-11%
Cc1ccc2nc(-c3c[nH]c4ccccc34)c(Nc3ccc(F)cc3)n2c1	-11%	1%	-8%	u	5µM*[quencher]
CCc1ccc(/C=C2/SC(N3CCOCC3)=NC2=O)cc1	-8%	1%	4%	7%	1%
CC(=O)CC(=O)Nc1ccc(C)cc1C	x	-10%[201 µM]	5%[201 µM]	x	x
CNC(=S)N/N=C/c1ccc(-c2ccc(Cl)c([N+](=O)[O-])c2)o1	u	-3%	-2%	-13%	u
CCN1C(=O)/C(=C/C2=Cc3ccccc3OC2C)SC1=S (stereo not given)	13µM*	-3%	0%	1%	u
CC1CCCCN1S(=O)(=O)c1ccc2c(c1)oc(=O)n2CC(=O)Nc1ccc(Cl)cc1 (stereo not given)	0%	0%	0%	u	u
COc1ccc(N=Cc2c(O)c3ccccc3n2C(C)=O)cc1	16µM*	-3%	-5%	u	u
Cn1c(=O)[nH]c(=O)n(C2CCC(O)CC2)c1=O (stereo not given)	x	-5%[201 µM]	0%[201 µM]	x	x
CC(=O)Nc1ccc(-c2csc(Nc3ccccn3)n2)cc1	x	-3%	4%	15%	u
Cn1c(O)c(C2=c3ccccc3=NC2=O)sc1=Nc1ccc(Cl)cc1	10µM*	-5%	0%	15%	u
COC(=O)C1=C(C(=O)OC)[C@@H]2N(Cc3ccccc3)c3ccccc3[C@@]23C[C@@H](C(=O)OC)N(S(=O)(=O)c2c(C)noc2C)C3=N1	-1%[11.5 µM]	-3%[11.2 µM]	3%[11.2 µM]	-2%[11.6 µM]	-6%[11.6 µM]
N#Cc1cc(Sc2ccccn2)c([N+](=O)[O-])cc1C#N	14µM*	-24%	7%	-17%	u
CCOc1cc(C2NC(=O)c3c(sc4c3CCN(C)C4)N2)ccc1OC(=O)c1ccc(F)cc1 (stereo not given)	u	-1%	0%	2%	-13%
N#CC1=C2SCN(Cc3ccco3)CN2C(=O)CC1c1ccccc1F (stereo not given)	18µM*	-2%	-23%	u	-24%
CCc1ccc2nc(N(Cc3cccnc3)C(C)=O)sc2c1	-12%	-2%	-6%	0%	-16%
COc1ccc(Nc2c3c(nc4ccc(NC(=O)c5ccc(F)cc5)cc24)CCCC3)cc1OC	16µM*	-1%	-3%	8%	u
N[C@H](C(=O)O)[C@H](O)C(=O)O	-4%	-18%	1%	-1%	-1%
N=C1C=CC=C2C1=NC1(CCCCC1)N2O	25µM*	-6%	10%	u	-26%
CC1CCC2C(=O)OC(CN=[N+]=[N-])CN2C1c1ccc(Br)cc1 (stereo not given)	-12%[11.5 µM]	-1%[11.2 µM]	0%[11.2 µM]	2%[11.6 µM]	-16%[11.6 µM]
Cc1ccc(Nc2c(-c3ccc(N4CCOCC4)cc3)nc3c(C)cccn23)cc1	u	-4%	5%	9%	u
COc1ccc(/C=C/C(=O)c2cc(O)ccc2O)cc1	14µM*	-5%	7%	u	14µM*[quencher]
SMILES	Tau fibril ThT	TexasRed fluor	TRb SRC2 PPI	Tau FP inhib	Tau fluor counter
CC(C)C(=O)Nc1cccc(NC(=S)NC(=O)c2ccc([N+](=O)[O-])cc2)c1	u	-3%	2%	1%	-18%
Cc1c(C(=O)O)cccc1-n1c(C)cc(/C=N/Nc2ccc([N+](=O)[O-])cn2)c1C	13µM*	-7%	-1%	5%	u
CC1CCN(c2ccc(/C=N\Nc3nncn3N)cc2[N+](=O)[O-])CC1	10µM*	1%	-1%	-3%	-29%
Cc1ccc(CNC(=O)C(=O)NCC(c2cccnc2)N2CCN(c3ccccc3F)CC2)cc1 (stereo not given)	-10%	5%	-4%	6%	-8%
Cc1ccc(C)c(S(=O)(=O)c2nnn3c2nc(Nc2ccc(C)c(C)c2)c2ccccc23)c1	2%	-16%	-1%	-5%	-6%
Fc1c(F)c(C(F)(F)F)c(F)c(F)c1N/N=C\c1cccs1	-20%	-1%	-12%	5%	7.9µM*[quencher]
CCc1ccccc1NC(=O)N1CCOc2ccccc21	2%	0.0089µM*[quencher]	0%	-3%	-1%
COc1ccc(Cn2cc(C(=O)c3ccc(OC)cc3)c(=O)c3cc4c(cc32)OCCO4)cc1	-13%	3%	11%	-3%	-21%
CCN(C(=O)COc1cccc2cccnc12)C1CCS(=O)(=O)C1 (stereo not given)	25µM*	1%	4%	u	-28%
CC1=NOC(=O)/C1=C/c1ccc(-c2ccc(Cl)cc2)o1	18µM*	-8%	2%	-8%	u
CCOc1ccc(NC(=S)NCc2ccc3[nH]c(C)cc3c2)cc1	u	-1%	-1%	u	20µM*[quencher]
C=C(C)C(=O)OCCCCCCCCCCCCCCCC	x	-2%[201 µM]	-3%[201 µM]	x	x
CCC1CCCCC1	x	-1%	-6%	x	x
O=C(Oc1cc(Cl)ccc1Cl)c1ccc(N2CCOCC2)c([N+](=O)[O-])c1	16µM*	-2%	-1%	-8%	u
COc1ccc(-c2cc(=O)[nH]c(=O)[nH]2)cc1	-1%	-7%	-3%	1%	2%
CCOC(=O)c1c(C)[nH]c(C2=NNC(=Nc3cccc(Cl)c3)SC2)c1C	13µM*	-6%	-9%	u	u
CCOC(=O)c1ccc(Nc2ncnc3nc[nH]c23)cc1	-5%	0%	-7%	-2%	-8%
CCn1c(C)c(C(C)=O)c(N2CCN(c3ccccc3)CC2)nc1=S	22µM*	6%	-6%	u	-19%
O=C(NCC1CC1)c1ccc(Nc2nc3ccc(Br)cc3[nH]2)cc1	u	-3%	-1%	u	13µM*[quencher]
